Consider five molecules from PubChem BioAssay (EPA / NIEHS).

“And” between values parts separate entries of the source, which are not always exact repeats. Identical values can stand only once. Some compounds were tested as several samples or in several runs, with calls that do not always agree. The source made the active and inactive calls. How the source made its calls: active means hit-call score of the fitted dose curve at least 0.9, where 1 is the maximum; inactive means score below 0.9.

For orientation: AC50 means the concentration giving half of the maximal activity seen.

A short description of assay [1]: ATG_E_Box_CIS: Attagene CIS-FACTORIAL HepG2 Assay for human Enhancer Box (E-box) (AID 2282936). The note with it: HepG2 E-box cis-reporter transcription, actives raise or lower the signal. The gist of the method: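 Cells: HepG2 (human liver), transient MRTU transfection. Exposure 24 h. RNA → oligo(dT) RT → PCR → 6-FAM label → HpaI → CE. Activity fitted both directions relative to DMSO.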

Assay [2] is described as follows: ATG_M_61_CIS: Attagene CIS-FACTORIAL HepG2 Assay for M61 Transcription Factor (Internal Marker) (AID 2282937). The note with it: HepG2 Attagene CIS-FACTORIAL M61 internal marker reporter; actives raise or lower the signal. The gist of the method:
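This endpoint serves as an internal background control within a multiplexed HepG2 cis-reporter panel. Cells are exposed for 24 h; reporter mRNA is amplified, fluorescently labelled and sized by capillary electrophoresis, with DMSO as negative control.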

Assay [3] in a line: ATG_EGR_CIS: Attagene CIS-FACTORIAL HepG2 Assay for human Early Growth Response 1 (EGR1) (AID 2282938). The note with it: HepG2 Attagene CIS-FACTORIAL EGR reporter mRNA; actives raise or lower the signal. The gist of the method: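 HepG2, transient MRTU transfection (cis promoters), 24 h compound. RNA → RT (oligo-dT) → PCR → 6-FAM labelling → HpaI cut → CE fluorescence. Bidirectional fit, DMSO baseline.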

Assay [4] in a line: ATG_M_19_CIS: Attagene CIS-FACTORIAL HepG2 Assay for M19 Transcription Factor (Internal Marker) (AID 2282939). The note with it: HepG2 Attagene CIS-FACTORIAL M19 internal marker reporter; actives raise or lower the signal. The method, boiled down: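 Readout: fluorescent reporter-transcript fragments by capillary electrophoresis after RT-PCR. Human HepG2 liver cells carried transfected MRTU constructs reporting endogenous transcription-factor activity; exposure 24 h. Gain or loss of signal fitted relative to DMSO.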

Assay [5] is described as follows: ATG_ERE_CIS: Attagene CIS-FACTORIAL HepG2 Assay for Estrogen Response Element (ERE) (AID 2282940). The note with it: HepG2 ERE cis-reporter, Attagene RNA transcript; actives raise or lower the signal. The gist of the method:
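Readout: reporter mRNA induction by RT-PCR, FAM-labelled primer extension, HpaI digestion and capillary electrophoresis, 24 h after dosing transfected HepG2 cells. Endogenous transcription factors act on cis-element-regulated reporters. Gain or loss fitted against DMSO.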

Assay [6] in a line: ATG_Ets_CIS: Attagene CIS-FACTORIAL HepG2 Assay for human Erythroblast Transformation Specific (ETS) (AID 2282941). The note with it: HepG2 ETS cis-reporter transcription, actives raise or lower the signal. The gist of the method: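 After transient cis-reporter transfection, HepG2 cells receive test chemical for 24 h. Reporter mRNA levels, measured by RT-PCR and capillary electrophoresis fluorescence, are analysed bidirectionally relative to the DMSO baseline.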

The target in assay [7] is Hepatocyte nuclear factor 3-beta (Homo sapiens) (UniProt Q9Y261). Briefly: ATG_FoxA2_CIS: Attagene CIS-FACTORIAL HepG2 Assay for human Forkhead box A2 (FOXA2) (AID 2282942). The note with it: HepG2 cis-reporter transcription factor activity, 24 h; actives raise or lower the signal. The gist of the method: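 Cells: HepG2, transient multiplex reporter transfection. Exposure 24 h. Detection: reporter-specific RT-PCR, fluorescent labelling, restriction digest, capillary electrophoresis. Analysis: bidirectional curve fit, DMSO as negative control.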

Assay [8] can be described thus: ATG_FoxO_CIS: Attagene CIS-FACTORIAL HepG2 Assay for human Forkhead box O (FoxO) (AID 2282943). The note with it: HepG2 Attagene cis-reporter, FoxO element, mRNA; actives raise or lower the signal. The gist of the method: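 Endogenous transcription factor activity read from multiplexed cis-promoter reporter transcripts in transiently transfected HepG2, 24 h after dosing. Reporter RNA measured via RT-PCR plus capillary electrophoresis of FAM-labeled products; gain or loss relative to DMSO.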

A short description of assay [9]: ATG_GATA_CIS: Attagene CIS-FACTORIAL HepG2 Assay for human GATA Binding Protein (AID 2282944). The note with it: HepG2 GATA cis-element reporter, Attagene multiplex mRNA; actives raise or lower the signal. The gist of the method:
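Read-out: fluorescent reporter mRNA fragments resolved by capillary electrophoresis after RT-PCR. Human liver HepG2 cells carried transiently transfected cis-regulated reporter constructs; chemicals incubated 24 h; gain or loss of signal fitted relative to DMSO.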

A short description of assay [10]: ATG_GLI_CIS: Attagene CIS-FACTORIAL HepG2 Assay for human Zinc Finger Protein GLI1 (AID 2282945). The note with it: HepG2, Attagene cis-factorial reporter mRNA, GLI element; actives raise or lower the signal. The gist of the method: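 Bidirectional curve fits relative to DMSO, using reporter mRNA levels from RT-PCR plus capillary electrophoresis. Cells were HepG2 transiently carrying cis-regulated reporter constructs, harvested 24 h after dosing.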

Assay [11] is described as follows: ATG_GRE_CIS: Attagene CIS-FACTORIAL HepG2 Assay for human Glucocorticoid Response Elements (GRE) (AID 2282947). The note with it: HepG2 GRE cis-reporter, Attagene multiplex mRNA; actives raise or lower the signal. The method, boiled down: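 Transient MRTU transfection of human HepG2 liver cells; cis-regulated reporters report endogenous factors. 24 h dosing → RNA isolation → RT-PCR → 6-FAM primer extension → HpaI cut → CE fragment analysis. Bidirectional fit, DMSO negative control.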

Assay [12] is described as follows: ATG_ISRE_CIS: Attagene CIS-FACTORIAL HepG2 Assay for human Interferon Regulatory Factor 1 (IRF1) binding to an Interferon-Stimulated Response Element (ISRE) (AID 2282948). The note with it: HepG2 ISRE cis-reporter (Attagene), mRNA transcription readout; actives raise or lower the signal. The method, boiled down: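 Quantitation relies on labelled RT-PCR fragments separated by capillary electrophoresis. Human HepG2 cells bearing cis-promoter reporter constructs were treated 24 h; DMSO served as baseline for bidirectional fitting.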

Assay [13] in a line: ATG_M_32_CIS: Attagene CIS-FACTORIAL HepG2 Assay for M32 Transcription Factor (Internal Marker) (AID 2282949).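 Further: background control marker of the multiplexed CIS panel rather than a real target.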 The note with it: HepG2 Attagene cis-factorial M32 reporter, mRNA; actives raise or lower the signal. The gist of the method: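 Fluorescent capillary electrophoresis peaks of HpaI-digested, FAM-labelled RT-PCR reporter products give the signal. Source: transiently transfected human liver HepG2 cells, 24 h after chemical dosing; bidirectional fitting against DMSO.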

The nature of assay [14]: ATG_M_06_CIS: Attagene CIS-FACTORIAL HepG2 Assay for M06 Transcription Factor (Internal Marker) (AID 2282950). The note with it: HepG2 Attagene CIS-FACTORIAL M06 internal marker reporter; actives raise or lower the signal. The method, boiled down:
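Terse: HepG2, transient MRTU transfection (FuGene 6), 24 h dosing; total RNA, oligo(dT) RT, PCR, FAM label, HpaI cut, capillary electrophoresis; bidirectional fit vs DMSO baseline; background-control endpoint.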

The target in assay [15] is Hypoxia-inducible factor 1-alpha (Homo sapiens) (UniProt Q16665). The assay can be described thus: ATG_HIF1a_CIS: Attagene CIS-FACTORIAL HepG2 Assay for human Hypoxia Inducible Factor 1 (HIF1A) (AID 2282951). The note with it: HepG2 Attagene cis-factorial HIF1a reporter transcription; actives raise or lower the signal. The gist of the method: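 HepG2, transient cis-reporter library, 24 h dosing. RNA → RT (oligo dT) → PCR → 6-FAM primer extension → HpaI → CE. Bidirectional curve fit vs DMSO.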

Assay [16] has as its target Hepatocyte nuclear factor 6 (Homo sapiens) (UniProt Q9UBC0). The assay can be described thus: ATG_HNF6_CIS: Attagene CIS-FACTORIAL HepG2 Assay for human Hepatocyte Nuclear Factor 6 (HNF6) (AID 2282952). The note with it: HepG2 Attagene cis-factorial HNF6 reporter transcription; actives raise or lower the signal. The gist of the method:
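HepG2 cells transiently transfected with cis-element-driven multiplexed reporter units measuring endogenous transcription factor activity. After 24 h exposure, reporter mRNA quantified by RT-PCR, FAM-labelled fragments and capillary electrophoresis; bidirectional fitting versus DMSO.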

Assay [17] has as its target Heat shock factor protein 1 (Homo sapiens) (UniProt Q00613). The assay can be described thus: ATG_HSE_CIS: Attagene CIS-FACTORIAL HepG2 Assay for human Heat Shock Transcription Factor 1 (HSE) (AID 2282953). The note with it: HepG2 HSE cis-reporter, Attagene RNA transcription; actives raise or lower the signal. The gist of the method:
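Read-out: fluorescence of reporter-specific RT-PCR fragments separated by capillary electrophoresis. HepG2 carrying transfected cis-element reporter units; 24 h dosing; activity fitted in both directions relative to DMSO baseline.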

Assay [18] is described as follows: ATG_MRE_CIS: Attagene CIS-FACTORIAL HepG2 Assay for human Metal Responsive Element (MRE) (AID 2282954). The note with it: HepG2 MRE cis-reporter transcription, Attagene multiplex; actives raise or lower the signal. The gist of the method:
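Transient MRTU transfection of HepG2 (FuGene 6); 24 h dosing; total RNA → oligo(dT) RT, PCR, 6-FAM primer extension, HpaI cut, CE. Bidirectional fit vs DMSO.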

Assay [19] is described as follows: ATG_PBREM_CIS: Attagene CIS-FACTORIAL HepG2 Assay for human Phenobarbital-responsive Enhancer Module (PBREM) (AID 2282955). The note with it: HepG2 PBREM cis-reporter, Attagene multiplexed transcription; actives raise or lower the signal. The gist of the method:
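HepG2, transient MRTU transfection, 24 h dosing; RNA → oligo(dT) RT → PCR → 6-FAM extension → HpaI → CE. Bidirectional fit vs DMSO.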

For assay [20], the target named is Bile acid receptor (Homo sapiens) (UniProt Q96RI1). Briefly: ATG_IR1_CIS: Attagene CIS-FACTORIAL HepG2 Assay for human Nuclear Receptor Subfamily 1 Group H Member 4 (NR1H4), IR1 submotif (AID 2282946). The note with it: IR1 reporter transcription, actives raise or lower the signal. The gist of the method: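 Cells (human HepG2) carry transiently transfected cis-promoter reporter transcription units. Compounds are incubated 24 h, total RNA is reverse-transcribed and amplified, and labelled fragments are resolved by capillary electrophoresis. Curves use DMSO as baseline.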
Chain of Bile acid receptor (Homo sapiens) (Q96RI1 whole entry, looked up, the tested form may be a part): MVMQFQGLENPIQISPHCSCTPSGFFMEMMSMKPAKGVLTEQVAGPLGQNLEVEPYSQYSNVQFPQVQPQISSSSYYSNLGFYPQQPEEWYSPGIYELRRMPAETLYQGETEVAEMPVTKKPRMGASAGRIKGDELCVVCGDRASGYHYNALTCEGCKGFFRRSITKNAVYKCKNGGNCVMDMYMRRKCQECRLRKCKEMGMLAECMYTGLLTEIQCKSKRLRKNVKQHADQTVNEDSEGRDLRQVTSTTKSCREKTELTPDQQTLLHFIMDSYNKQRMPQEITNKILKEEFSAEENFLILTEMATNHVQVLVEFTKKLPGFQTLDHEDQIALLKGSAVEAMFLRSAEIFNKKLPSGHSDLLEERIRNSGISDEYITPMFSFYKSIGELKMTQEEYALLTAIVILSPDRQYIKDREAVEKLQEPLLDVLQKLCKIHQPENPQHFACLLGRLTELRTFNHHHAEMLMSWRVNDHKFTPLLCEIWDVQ

Chain of Hepatocyte nuclear factor 3-beta (Homo sapiens) (Q9Y261 whole entry, looked up): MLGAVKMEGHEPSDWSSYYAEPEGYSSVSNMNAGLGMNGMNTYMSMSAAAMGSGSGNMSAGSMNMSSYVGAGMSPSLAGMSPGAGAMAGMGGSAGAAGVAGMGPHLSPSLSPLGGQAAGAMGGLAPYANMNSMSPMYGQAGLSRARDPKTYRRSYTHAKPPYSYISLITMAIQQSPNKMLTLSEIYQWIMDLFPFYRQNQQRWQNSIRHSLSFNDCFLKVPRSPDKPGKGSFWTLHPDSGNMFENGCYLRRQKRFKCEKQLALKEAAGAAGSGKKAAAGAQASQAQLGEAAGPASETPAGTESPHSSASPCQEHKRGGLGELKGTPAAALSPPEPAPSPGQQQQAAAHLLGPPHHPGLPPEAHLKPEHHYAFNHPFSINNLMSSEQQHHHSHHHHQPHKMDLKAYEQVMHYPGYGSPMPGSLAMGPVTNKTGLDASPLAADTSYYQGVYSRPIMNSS
Chain of Hepatocyte nuclear factor 6 (Homo sapiens) (Q9UBC0 whole entry, looked up, the tested form may be a part): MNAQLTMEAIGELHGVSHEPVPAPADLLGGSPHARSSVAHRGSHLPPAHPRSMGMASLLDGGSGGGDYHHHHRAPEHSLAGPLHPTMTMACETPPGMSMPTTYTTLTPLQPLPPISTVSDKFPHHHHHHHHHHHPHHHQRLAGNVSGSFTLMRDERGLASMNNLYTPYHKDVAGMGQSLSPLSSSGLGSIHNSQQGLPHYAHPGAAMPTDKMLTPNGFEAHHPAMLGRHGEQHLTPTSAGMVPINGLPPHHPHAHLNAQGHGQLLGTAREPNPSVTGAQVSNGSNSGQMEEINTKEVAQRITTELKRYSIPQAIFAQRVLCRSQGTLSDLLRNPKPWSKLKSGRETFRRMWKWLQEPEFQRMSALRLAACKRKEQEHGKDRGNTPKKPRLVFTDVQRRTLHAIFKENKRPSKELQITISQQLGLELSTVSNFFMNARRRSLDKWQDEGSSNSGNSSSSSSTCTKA
Chain of Heat shock factor protein 1 (Homo sapiens) (Q00613 whole entry, looked up, the tested form may be a part): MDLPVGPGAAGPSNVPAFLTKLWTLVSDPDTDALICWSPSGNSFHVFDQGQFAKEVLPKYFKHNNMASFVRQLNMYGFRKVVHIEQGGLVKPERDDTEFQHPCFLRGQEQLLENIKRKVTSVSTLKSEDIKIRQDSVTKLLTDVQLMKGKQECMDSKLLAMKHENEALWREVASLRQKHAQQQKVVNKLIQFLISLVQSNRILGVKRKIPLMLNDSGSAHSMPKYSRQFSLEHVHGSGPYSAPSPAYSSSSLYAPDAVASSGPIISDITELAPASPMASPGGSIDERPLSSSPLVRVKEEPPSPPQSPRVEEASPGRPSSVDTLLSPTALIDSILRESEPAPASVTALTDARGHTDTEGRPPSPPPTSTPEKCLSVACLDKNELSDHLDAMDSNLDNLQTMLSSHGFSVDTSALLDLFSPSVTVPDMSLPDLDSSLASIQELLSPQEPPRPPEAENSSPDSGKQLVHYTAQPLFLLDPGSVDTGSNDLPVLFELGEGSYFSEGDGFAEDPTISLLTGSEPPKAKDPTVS
Chain of Hypoxia-inducible factor 1-alpha (Homo sapiens) (Q16665 whole entry, looked up): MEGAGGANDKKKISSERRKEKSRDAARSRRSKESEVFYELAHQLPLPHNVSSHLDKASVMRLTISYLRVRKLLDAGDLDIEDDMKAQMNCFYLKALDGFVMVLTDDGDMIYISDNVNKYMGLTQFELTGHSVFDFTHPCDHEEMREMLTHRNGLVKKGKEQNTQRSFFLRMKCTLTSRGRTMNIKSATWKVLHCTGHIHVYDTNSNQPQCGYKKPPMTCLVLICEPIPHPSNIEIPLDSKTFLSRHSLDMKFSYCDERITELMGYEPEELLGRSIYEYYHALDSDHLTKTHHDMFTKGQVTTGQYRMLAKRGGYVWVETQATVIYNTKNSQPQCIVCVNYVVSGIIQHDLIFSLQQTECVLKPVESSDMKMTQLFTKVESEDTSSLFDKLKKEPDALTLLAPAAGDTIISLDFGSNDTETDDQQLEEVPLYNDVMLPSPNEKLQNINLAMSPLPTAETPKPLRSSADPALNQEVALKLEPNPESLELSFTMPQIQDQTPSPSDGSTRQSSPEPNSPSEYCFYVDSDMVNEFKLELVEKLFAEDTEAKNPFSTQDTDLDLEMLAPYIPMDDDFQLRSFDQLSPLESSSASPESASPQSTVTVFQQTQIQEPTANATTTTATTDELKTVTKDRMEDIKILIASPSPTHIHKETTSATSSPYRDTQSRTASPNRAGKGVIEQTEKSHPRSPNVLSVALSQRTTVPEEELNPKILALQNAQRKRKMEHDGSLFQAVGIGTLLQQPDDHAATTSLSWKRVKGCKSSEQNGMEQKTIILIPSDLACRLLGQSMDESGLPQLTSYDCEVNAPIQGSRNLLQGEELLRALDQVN

On to `CCCN(CCC)N=O`, for which the outcome in assay [1], in assay [2], in assay [3], in [4], in assay [6] and in assay [7] was inactive. In addition, the call in [8], in assay [9], in assay [10], in assay [11], in assay [12] and in [13] was inactive. For the same molecule, the call in assay [14], in [15], in assay [16], in assay [17], in assay [18] and in assay [19] was inactive. The AC50 in assay [5] was 46.4 µM (active).
`Cc1cc(-c2ccc(N)c(C)c2)ccc1N`: the result in assay [1], in [2], in assay [3], in [4], in assay [6] and in [7] was inactive. Besides, the molecule was called inactive in assay [8], in assay [9], in assay [10], in assay [12], in assay [13] and in assay [14]. For the same molecule, the molecule was classed as inactive in assay [15], in [16], in assay [17], in assay [18] and in assay [19]. Also, the half-maximal activity concentration (AC50) in [5] was 14.6 µM (active) and 12.8 µM (active).
Take `ClC1=C(Cl)[C@]2(Cl)[C@@H]3[C@@H]4C[C@@H]([C@H]5O[C@@H]45)[C@@H]3[C@@]1(Cl)C2(Cl)Cl`: the result in assay [1], in assay [2], in assay [3], in [4], in assay [6] and in [7] was inactive. Also, the molecule was classed as inactive in [8], in assay [9], in assay [10], in assay [11], in assay [13] and in assay [14]. In addition, the result in assay [15], in [16] and in assay [17] was inactive. Besides, the AC50 was 1.04 µM (active) in assay [5], 80.5 µM (active) in assay [12] and 46.5 µM (active) in assay [18].
With `Oc1c(Cl)c(Cl)c(Cl)c(Cl)c1Cl`, the outcome in assay [2], in assay [3], in assay [4], in assay [5], in assay [6] and in assay [7] was inactive. Further, the call in assay [8], in assay [9], in assay [10], in assay [20], in [11] and in assay [12] was inactive. In addition, the call in [13], in assay [14], in assay [15], in assay [16] and in assay [19] was inactive. In addition, the AC50 in assay [3] is 29.4 µM (active) and 11.2 µM (active); in [5], 13.4 µM (active); in assay [6] it was 21.5 µM (active); in [8], 33.6 µM (active); in assay [10], 82 µM (active); in assay [12], 78.7 µM (active) and 51 µM (active). For the same molecule, the AC50 in assay [15] is 3.43 µM (active) and 20.6 µM (active); in assay [16], 25.9 µM (active); in assay [17], 31.5 µM (active) and 75.4 µM (active) and 142 µM (active); in [18] it was 50 µM (active) and 40.9 µM (active) and 78.8 µM (active); in assay [19] it was 18.1 µM (active) and 7.11 µM (active).
`CCCCCCCCCC[N+](C)(C)CCCCCCCCCC`: the AC50 is 40.8 µM (active) in assay [1]; 6.79 µM (active) in assay [3]; 100 µM (active) in assay [9]; 100 µM (active) in assay [10]; 5.11 µM (active) in assay [20]; 8.55 µM (active) in [11]. The half-maximal activity concentration (AC50) in [12] was 24.9 µM (active); in assay [18], 4.45 µM (active). Moreover, the molecule was classed as inactive in assay [2], in assay [4], in [5], in assay [6], in assay [7] and in [8]. In addition, the molecule was classed as inactive in assay [13], in assay [14], in assay [15], in assay [16], in assay [17] and in assay [19].
